AmpC no deterg: AmpC beta-lactamase inhibition without detergent | AmpC nitrocefin hydrolysis, absorbance 480 nm, 0.0001% Triton | P00811 | 330,000 tested, 0.52% active | Potency, µM (series often up to 57.1 µM), usual class: inhibitors; further: nearly all actives have a fitted effect of over 20% in size
Target sequence (P00811 whole entry, looked up): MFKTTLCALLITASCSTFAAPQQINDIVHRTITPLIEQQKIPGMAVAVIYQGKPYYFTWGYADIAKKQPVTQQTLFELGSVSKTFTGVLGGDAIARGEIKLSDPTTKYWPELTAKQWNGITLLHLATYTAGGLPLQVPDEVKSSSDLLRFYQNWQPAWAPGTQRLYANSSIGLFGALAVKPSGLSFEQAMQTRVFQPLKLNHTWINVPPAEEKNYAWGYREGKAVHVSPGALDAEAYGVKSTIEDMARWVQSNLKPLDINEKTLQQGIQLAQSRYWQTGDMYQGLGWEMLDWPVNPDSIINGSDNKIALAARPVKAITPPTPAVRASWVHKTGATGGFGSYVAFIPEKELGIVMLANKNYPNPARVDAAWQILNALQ
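20 mM phosphate pH 7.0 + 0.01% (detergent screen) or 0.0001% Triton X-100; 5.3 nM AmpC reagent; cpd preinc 15 min RT; nitrocefin (800 uM stock) to start; A480 q20 s × 4 min; Activity was normalised to no-enzyme and no-compound control wells.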
Giardia FBPA inh: blocks Giardia fructose-bisphosphate aldolase activity; purified Giardia FBPA; Potency, µM (highest dose often 59.6 µM), actives largely listed as inhibitors; 290,000 tested, 0.71% active; AID 2451; further: nearly all actives have a fitted effect of over 55% in size
Target sequence (A8B2U2 whole entry, looked up): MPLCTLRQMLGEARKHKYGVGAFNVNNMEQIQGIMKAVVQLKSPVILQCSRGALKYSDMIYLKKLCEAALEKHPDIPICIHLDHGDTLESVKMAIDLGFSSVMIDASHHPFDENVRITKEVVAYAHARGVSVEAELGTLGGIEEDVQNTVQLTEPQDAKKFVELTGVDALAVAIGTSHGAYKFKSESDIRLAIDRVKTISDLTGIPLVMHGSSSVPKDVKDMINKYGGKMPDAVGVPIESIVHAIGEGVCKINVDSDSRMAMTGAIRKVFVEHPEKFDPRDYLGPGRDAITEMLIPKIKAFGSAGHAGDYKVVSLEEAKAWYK
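40 nM FBPA preincubated 10 min at RT with compound (up to 57.5 uM final), then substrate plus GAPDH/TPI/NAD/arsenate coupling and diaphorase/resazurin added. Fluorescence read after 20 min at RT, 525/598 nm.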
AmpC detergent: inhibitors of E. coli AmpC beta-lactamase with detergent; P00811; AmpC hydrolysis of nitrocefin, absorbance 480 nm, 0.01% Triton; Potency, µM (series often up to 114 µM), most hits filed as inhibitors; 370,000 tested, 0.041% active; AID 485294; further: nearly all actives have a fitted effect of over 25% in size
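AmpC (5.3 nM in the dispensed reagent) in 20 mM phosphate pH 7.0 with 0.01% (detergent screen) or 0.0001% Triton X-100 was preincubated with compounds for 15 min at room temperature. Nitrocefin was then added from an 800 uM solution, and hydrolysis was followed at 480 nm.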
LmPK inh: inhibitors of Leishmania mexicana pyruvate kinase | Potency, µM (highest dose often 57.5 µM), actives largely listed as inhibitors | purified LmPK, Kinase-Glo ATP luminescence, 1 h | Q27686 | 290,000 tested, 0.37% active | AID 1721
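In 50 mM imidazole pH 7.2 with 7 mM MgCl2, LmPK (0.1 nM) turned over PEP (0.5 mM) and ADP (0.1 mM) for 1 h at room temperature. Luciferase read-out of ATP.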
AMA1 RON2 block: AMA1-RON2 (P. falciparum) interaction inhibition; Potency, µM (titrated, usually from 58.2 µM), most hits filed as inhibitors; AlphaScreen AMA1-biotinylated RON2 peptide binding; 360,000 tested, 0.2% active; further: nearly all actives have a fitted effect of over 45% in size
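AMA1 (3D7) with his tag at 25 nM final met compounds first, then biotinylated RON2 peptide at 25 nM; detection used donor plus acceptor beads, 10 µg/mL apiece, read by AlphaScreen after 30 min at room temperature.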
Hits are given with their value; [ ] = another dose, or the depositor's remark. Hits are enriched below; roughly 1.3% of the tested compounds scored in any of these assays. The call rests on the fitted dose curve; in most records, active means well fitted curve in the direction sought with a large enough effect; inconclusive means small, poorly fitted or top-dose-only effect, or another doubt; inactive means no such curve, though single readings can be large; an effect the other way counts as inactive or inconclusive.

`CCn1cc(-c2n[nH]c(=S)n2-c2ccc(C)cc2Br)c(=O)c2ccc(C)nc21` gave AmpC no deterg inactive, Giardia FBPA inh inactive, AmpC detergent inactive, LmPK inh 7.9µM and AMA1 RON2 block inactive.
`CCCSc1nc(C)cc(C)c1S(=O)(=O)c1ccccc1C` gave AmpC no deterg inactive, Giardia FBPA inh inactive, AmpC detergent inactive, LmPK inh inactive and AMA1 RON2 block inactive.
CCc1ccc(S(=O)(=O)Nc2cc(SCC(=O)O)c(O)c3ccccc23)cc1 was read as AmpC no deterg inactive, Giardia FBPA inh 4.46µM, AmpC detergent inconclusive, LmPK inh inconclusive and AMA1 RON2 block inconclusive.
For COc1ccc(C2CC(=O)N3CN(C4CCCCC4)CSC3=C2C#N)cc1 (configuration not stated) the results were AmpC detergent inactive.
For CC1CCN(S(=O)(=O)c2ccc(C(=O)Nc3nnc(C4=COCCO4)o3)cc2)CC1 the results were AmpC no deterg inactive, AmpC detergent inactive, LmPK inh inactive and AMA1 RON2 block inactive.
`O=C(Nc1ccc(N2CCCCCC2)cc1)c1ccccc1Cl` gave AmpC no deterg inactive, Giardia FBPA inh inactive, AmpC detergent inactive, LmPK inh inactive and AMA1 RON2 block inconclusive.
Cc1c(S(=O)(=O)N2CCCCC2)c(=O)n(C)c(=O)n1C was read as AmpC no deterg inconclusive, AmpC detergent inconclusive and AMA1 RON2 block inactive.
COc1ccccc1N1CCN(/N=C/c2cccc(Cl)c2)CC1 was read as AmpC no deterg inactive, Giardia FBPA inh inactive, AmpC detergent inactive, LmPK inh inactive and AMA1 RON2 block 14µM.
For O=C(NCc1ccccc1F)Nc1nnc([C@H]2C[C@H](O)[C@@H](CO)O2)s1 the results were AMA1 RON2 block inactive.
`CCOc1ccc(S(=O)(=O)Nc2cc(SCC(=O)O)c(O)c3ccccc23)cc1` gave AmpC no deterg inactive, Giardia FBPA inh 6.31µM, AmpC detergent inconclusive, LmPK inh 20µM and AMA1 RON2 block inconclusive.
`CCC1=NN2C(=N)/C(=C/c3ccc(OS(=O)(=O)c4ccccc4)cc3)C(=O)N=C2S1` gave AmpC no deterg 28µM, Giardia FBPA inh inactive, AmpC detergent inactive, LmPK inh inactive and AMA1 RON2 block inactive.
For CCCCOCCCNC(=O)C[C@@H]1C[C@@]2(C(=O)OCC)CCC=C2N(Cc2ccc(Cl)cc2Cl)C1=O the results were AMA1 RON2 block inactive.
CCc1ccc(C2CC(=O)N3CN(c4ccccc4)CSC3=C2C#N)cc1 (configuration not stated) was read as AmpC no deterg inconclusive, Giardia FBPA inh inconclusive, AmpC detergent inconclusive, LmPK inh inactive and AMA1 RON2 block inactive.
`CC[C@@H]1Cn2c(c3nc(-c4cc(Cl)cc(Cl)c4Cl)nc-3n(C)c2=O)N1` gave Giardia FBPA inh inactive.
For COC(=O)c1cccc(Cn2c(Cl)c(/C=N/Nc3ccccc3C)sc2=O)c1 the results were AmpC no deterg 31.6µM, Giardia FBPA inh inactive, AmpC detergent inactive, LmPK inh inactive and AMA1 RON2 block inconclusive.
For CCOc1ccc(NCc2nnc(SCc3ccccc3Cl)n2-c2ccccc2)cc1 the results were AmpC no deterg inactive, Giardia FBPA inh inactive, AmpC detergent inactive, LmPK inh inactive and AMA1 RON2 block 26.7µM.
CCOc1cc(CNC(=O)c2ccc(NC(=O)c3nsc4ccccc34)cc2)ccc1OC was read as AmpC detergent inactive.
For CC1=NN(c2ccccc2)C(=O)/C1=C/C=C/c1ccc(N(C)C)cc1 the results were AmpC no deterg inactive[11.4 µM], Giardia FBPA inh inactive, AmpC detergent inconclusive, LmPK inh 14.1µM and AMA1 RON2 block 1.41µM.
Cc1nn(-c2ccccn2)c2c1C(=O)C(Br)CC2 (configuration not stated) was read as AmpC no deterg inactive, Giardia FBPA inh 5µM, AmpC detergent inactive, LmPK inh inactive[11.5 µM] and AMA1 RON2 block inactive.
N/C(=N\OC(=O)c1ccc(F)cc1)c1cccc([N+](=O)[O-])c1 was read as AmpC no deterg inactive, Giardia FBPA inh inactive, AmpC detergent inconclusive, LmPK inh inactive and AMA1 RON2 block inactive.
`Cc1ccccc1NC(=S)Nn1cnnc1` gave AmpC no deterg inactive, AmpC detergent inactive, LmPK inh inactive and AMA1 RON2 block inactive.
COc1ccc(/C=N\NC(=O)CNC(=O)C(c2ccccc2)c2ccccc2)cc1[N+](=O)[O-] was read as AmpC no deterg 4µM, Giardia FBPA inh inactive, AmpC detergent inactive, LmPK inh inactive and AMA1 RON2 block inactive.
`COc1ccccc1-n1c(-c2ccccc2)n[nH]c1=S` gave AmpC no deterg inactive, Giardia FBPA inh inactive, AmpC detergent inactive, LmPK inh inactive and AMA1 RON2 block inactive.
Screening CCN(CC)C(=O)C1=C(C)N(CCCOC)C(=O)C(CC(=O)NCc2cccs2)C1 (configuration not stated) returned AMA1 RON2 block inactive.
Screening O=C(c1ccc(CSc2nc3ccncc3n2Cc2cccc(F)c2)cc1)N1CCCCCC1 returned AmpC detergent inactive.
For Nc1ncc(Br)cc1N=Cc1ccccc1 the results were AmpC no deterg inactive, Giardia FBPA inh 1.1µM, AmpC detergent inactive, LmPK inh inactive and AMA1 RON2 block inactive.
Screening CC(C)Oc1ccc(C(=O)N2CC(=O)Nc3ccc(F)cc3C2c2ccc(F)cc2)cc1 (configuration not stated) returned AmpC detergent inactive.
N#Cc1cccc(NC(=O)CNc2cccc(S(=O)(=O)N3CCCCC3)c2)c1 was read as AmpC no deterg inactive, AmpC detergent inactive and AMA1 RON2 block inactive.
`CCC(=O)N1CCCC(C)(C(=O)Nc2ccc(C)c(C)c2)C1` (configuration not stated) gave AMA1 RON2 block inactive.
Screening CSc1ccc(CN2CCC(N3CC(C)OC(C)C3)CC2)cc1 (configuration not stated) returned AmpC no deterg inactive, Giardia FBPA inh inconclusive, AmpC detergent inactive, LmPK inh inactive and AMA1 RON2 block inactive.
For N/C(=N\OC(=O)c1cccs1)c1ccccc1 the results were AmpC no deterg inactive, Giardia FBPA inh inactive, AmpC detergent inconclusive, LmPK inh 13µM and AMA1 RON2 block inactive.
For O=C(CSc1nc(O)cc(=O)n1-c1ccccc1)Nc1ccccn1 the results were AmpC no deterg 11.2µM, Giardia FBPA inh inactive, AmpC detergent inactive, LmPK inh inactive and AMA1 RON2 block inactive.
COc1cc(/C=N/Nc2cccc(C)c2)cc(Br)c1O was read as AmpC no deterg 32µM, Giardia FBPA inh inactive, AmpC detergent inactive, LmPK inh inactive and AMA1 RON2 block inactive.
`CCC1=NN2C(=N)/C(=C\c3cccn3-c3ccc(Cl)cc3)C(=O)N=C2S1` gave AmpC no deterg 0.89µM, Giardia FBPA inh inactive, AmpC detergent inconclusive, LmPK inh inactive and AMA1 RON2 block inactive.
COC1=CC(=O)C(O)=C/C1=C\C=C\c1ccccc1 was read as Giardia FBPA inh 22.3µM.
For Cc1cc(C)c(S(=O)(=O)c2ccccc2C)c(SCC(C)C)n1 the results were AmpC no deterg 0.251µM, Giardia FBPA inh inactive, AmpC detergent inactive, LmPK inh inactive and AMA1 RON2 block inactive.

Source: PubChem (National Center for Advancing Translational Sciences (NCATS))
